Bioassay records deposited in PubChem by National Center for Advancing Translational Sciences (NCATS).
LASV entry inh – qHTS for Inhibitors of binding or entry into cells for Lassa Virus; Lassa virus pseudotype entry inhibition, cell reporter; Potency, µM (doses to about 37.9 µM), actives largely listed as inhibitors; 1.2% of 300,000 active; AID 540256, 2011; calls by dose curve; tested in HEK293 cells; note: nearly all actives have a fitted effect of over 50% in size
AMA1 RON2 block – qHTS for Inhibitors of AMA1-RON; Towards Development of Antimalarial Drug Lead: Primary Screen. AlphaScreen AMA1-biotinylated RON2 peptide binding. Potency, µM (highest dose often 58.2 µM), hits mostly inhibitors. 0.2% of 360,000 active. AID 720542, 2013; active = well fitted inhibition curve with a large enough effect; inconclusive = small, poorly fitted or top-dose-only effect; inactive = no such curve, though single readings can be large or run the other way; note: nearly all actives have a fitted effect of over 45% in size
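AMA1 (3D7) with his tag at 25 nM final met compounds first, then biotinylated RON2 peptide at 25 nM; detection used donor plus acceptor beads, 10 µg/mL apiece, read by AlphaScreen after 30 min at room temperature.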
MARV entry inh – qHTS for inhibitors of binding or entry into cells for Marburg Virus. Marburg virus pseudotyped entry inhibition, cell reporter. 1.8% of 300,000 active. AID 540276, 2011. Potency, µM (series often up to 37.8 µM), actives largely listed as inhibitors; calls by dose curve; tested in HEK293 cells
Shiga toxin inh – A qHTS for Small Molecule Inhibitors of Shiga Toxin. Vero cells, Shiga toxin protein synthesis inhibition reporter. AID 2315, 2010. 9.2% of 290,000 active. inhibition, % at 38.7 µM; in the data active = inhibition mostly above about 28%, no sharp cut-off; inactive = mostly below about 43%
Cycloheximide cs – Cycloheximide Counterscreen for Small Molecule Inhibitors of Shiga Toxin; cell reporter, cycloheximide protein synthesis inhibition counterscreen; max response, %; 12% of 300,000 active; AID 2314, 2010; in the data active = max response mostly above about 13%, no sharp cut-off; inactive = mostly below about 14%; note: read at 38.3 µM for the half of the compounds with a filed dose
Hits are given with their value; i = inactive; ? = inconclusive; nt = no result given; + = active, no number; [ ] = dose if it differs, or a comment. Shown is part of a subset that was picked to be rich in hits.

SMILES | LASV entry inh | AMA1 RON2 block | MARV entry inh | Shiga toxin inh | Cycloheximide cs
Oc1cnn(-c2ccccc2)c1 | i | i | ? | i | 16
CC(C)CC(=O)Nc1cccc(-c2cn3cccnc3n2)c1 | i | nt | nt | nt | nt
O=C(CSc1nncc2ccccc12)N1CCCCC1 | i | i | i | i | 45
COc1cccc(Nc2nc(C(N)Cc3ccc(Cl)cc3)cs2)n1 (stereo not given) | nt | i | nt | nt | nt
CCOC(=O)c1cnc(-n2nc(C)cc2C)nc1NNc1cc(-c2ccccc2)nc(C)n1 | i | nt | i | i | i
COC(=O)[C@H](C)NC(=O)c1cc2c(cn1)[nH]c1ccccc12 | i | i | i | i | 15
COc1ccc(-n2nc3cc(C)c(NC(C)=O)cc3n2)cc1 | ? | i | ? | 140 | 32
COc1ccccc1C(=O)NC(=O)Cn1nc(C)c([N+](=O)[O-])c1C | i | i | i | nt | nt
CCOc1ccc(NC(=O)c2ccc(-c3ccccc3)s2)cc1 | i | nt | i | nt | nt
O=C(Cc1ccccc1)NC1CC(=O)N(c2ccccc2)C1 (stereo not given) | i | nt | nt | nt | nt
COc1ccc2oc(C(=O)OCC(=O)N(C)CC(=O)Nc3ccc(F)cc3)c(C)c2c1 | i | i | i | nt | nt
Cc1nc2ccccc2n1S(=O)(=O)c1cc(C(=O)O)ccc1Cl | nt | i | nt | i | i
COc1ccc(C(=O)c2c(C)oc3ccc(O)cc23)cc1 | nt | i | nt | 32 | 29
Cc1ccc(OCc2ccc(C(=O)Nc3nccs3)o2)cc1C | i | i | ? | i | 25
O=C([C@H](c1ccccc1)N1CCOCC1)N1CCOCC1 | nt | nt | i | nt | nt
CCOc1ccc(NC(=O)Cn2nnc(C(=O)NCCc3ccc(OC)c(OC)c3)c2N)cc1 | i | i | i | i | i
C=CCNC(=O)c1ccc2c3n(nc2c1)-c1ccccc1CO3 | nt | i | nt | 46.2 | 27.4
Nc1cc2c(cc1O)CCCC2 | i | i | i | i | 51
Cc1ccc(C(=O)NNC(=O)Cc2nc3nc(C)cc(C)n3n2)cc1 | nt | i | nt | i | i
CCOC(=O)N1CCN(c2nc(-c3ccc(F)cc3)cs2)CC1 | ? | i | ? | 48 | 23
CSc1cccc(NC(=O)N2CCCC(CNS(=O)(=O)Cc3ccccc3)C2)c1 (stereo not given) | nt | i | i | i | i
O=C(C1CCCN(S(=O)(=O)c2cccc3nsnc23)C1)N1CCN(c2ccccc2F)CC1 (stereo not given) | i | nt | i | nt | nt
Cc1cccc(N2CCN(S(=O)(=O)c3ccc4c(c3)CCCN4C(=O)C3CCC3)CC2)c1C | 6.31µM | i | nt | i | i
CC(C)CO/N=C1\C[C@@H](O)[C@@H](O)[C@@H]2[C@@H]3C(=O)N(C4CCCCC4)C(=O)[C@@H]3CC[C@H]12 | nt | nt | i | nt | nt
O=C(Cn1cc2c(n1)CCCC2)Nc1cc(-c2cccc(Cl)c2)no1 | nt | i | nt | 44 | 28
SMILES | LASV entry inh | AMA1 RON2 block | MARV entry inh | Shiga toxin inh | Cycloheximide cs
COC(=O)c1ccc(NC(=O)c2ccccc2SC)cc1 | ? | i | i | 46.2 | 27.3
COc1ccc(N2CCN(c3ccc(S(=O)(=O)N(C(C)C)C(C)C)cn3)CC2)cc1 | i | i | i | i | i
CCOc1ccc(-c2cc(C(=O)N3CCC4(CC3)OCCO4)c3ccccc3n2)cc1 | ? | i | i | nt | nt
Cc1ccnc(N2C(=O)c3ccccc3C2Nc2ccccc2Cl)c1 (stereo not given) | nt | i | nt | 29 | i
Cc1ccc(NC(=O)c2ccc(Cl)nc2)cc1 | nt | i | nt | 140 | 34
CCOC(=O)c1cc(-c2ccc(N)cc2)sc1N | i | i | i | 66.4 | 53.9
O=C(/C=C/c1cccc([N+](=O)[O-])c1)N1CCN(c2ccccn2)CC1 | nt | i | nt | i | i
O=C(CNS(=O)(=O)c1cccs1)Nc1ccc2c(c1)OCCO2 | i | i | i | 90 | 43
COc1ccc(-c2ccc(-c3nc4c(c(=O)[nH]c(=O)n4Cc4ccccc4)n3C)o2)c([N+](=O)[O-])c1 | i | i | i | i | i
Cc1ccccc1C(=O)NNC(=S)NC(=O)c1cccs1 | nt | i | nt | i | 21.4
Cc1c(NC(=O)C(C)OC(=O)CC2Sc3ccccc3NC2=O)c(=O)n(-c2ccccc2)n1C (stereo not given) | i | i | i | i | 13
CCCOc1cccc(C(=O)Nc2cccnc2)c1 | i | i | i | i | i
O=C(Nc1ncccn1)c1cccc(Cl)c1 | nt | i | nt | nt | nt
CCOC(=O)C(=O)N1CCN(c2nc(-c3ccc(Cl)cc3)cs2)CC1 | i | i | i | nt | i
CCc1ccccc1NC1c2ccccc2C(=O)N1c1cc(C)ccn1 (stereo not given) | nt | i | nt | i | i
O=C1CC(/C=C/c2ccccc2)=Nc2ccccc2N1 | nt | i | nt | 58 | 30
CCn1ncc(Br)c1C(=O)Nc1ccc(-c2ccno2)cc1 | nt | i | nt | i | 9.8
Cc1ccsc1CN(C)C(=O)C1CCC(=O)N(CCc2cccc(F)c2)C1 (stereo not given) | nt | i | nt | 52.9 | 36.4
C[C@@H]1CN([C@H](C)CO)C(=O)CCCn2cc(nn2)CO[C@H]1CN(C)C(=O)Cc1ccccc1 | nt | i | nt | nt | nt
COc1ccccc1NC(=O)c1oc2ccccc2c1NC(=O)c1cc(OC)c(OC)c(OC)c1 | ? | i | i | nt | nt
O=C(O)c1cccc(OCc2ccccc2Cl)c1 | ? | i | ? | 121.5 | 111.1
O=C(OCn1ncc(Cl)c(Cl)c1=O)c1ccc(F)cc1 | nt | nt | i | i | i
O=c1[nH]c2ccccc2nc1/C=C/c1ccc(F)cc1 | ? | i | ? | 73 | 37
C(=N\Nc1nc2ccccc2[nH]1)/c1ccc2c(c1)OCCO2 | nt | i | nt | i | 28
CSCCC(NS(=O)(=O)c1ccc(C)cc1)C(=O)N1CCN(C(c2ccccc2)c2ccccc2)CC1 (stereo not given) | 3.5µM | i | ? | nt | nt
SMILES | LASV entry inh | AMA1 RON2 block | MARV entry inh | Shiga toxin inh | Cycloheximide cs
CCOC(=O)c1ccc(NC(=O)C2(c3ccc(OC)cc3)CCOCC2)cc1 | ? | i | i | i | i
O=C(CSc1ccccc1C(=O)O)Nc1ccc2c(c1)OCO2 | nt | i | nt | nt | nt
O=C(COC(=O)c1ccccc1[N+](=O)[O-])c1ccc(C2CCCCC2)cc1 | i | i | ? | 71.0 | 59.9
COc1ccccc1NC(=O)CCC(=O)c1ccc(-c2ccccc2)cc1 | i | i | i | i | i
O=C(Nc1nc2c(F)cccc2s1)C1CC1 | nt | i | nt | 54 | 36
Cc1cccc(C)c1N(CC(=O)N1CCCC1)S(C)(=O)=O | i | i | ? | i | i
O=C(NCc1ccccc1)c1ccccc1-c1nc2ccccc2[nH]1 | i | i | i | i | i
CC(=O)N[C@@H](CSC(=O)[C@]1([C@@H](O)C(C)C)NC(=O)[C@H](C)[C@@H]1O)C(=O)O | nt | nt | nt | + | 85
O=C(Nc1nc(-c2ccc3c(c2)OCCO3)cs1)C1CCCC1 | nt | i | nt | 148.9 | 48.9
